Measurements from PubChem BioAssay (NCATS).
Results filed as inconclusive are left out. Calls of active or inactive are those of the source. Unless noted, the call rests on the fitted dose curve; in most records, active means well fitted curve in either direction with a large enough effect (not every such curve was filed as active); inconclusive means small, poorly fitted or top-dose-only effect, or another doubt; inactive means flat fitted curve, though single readings scatter.

Tests used:
[1] = target: Lysosomal acid glucosylceramidase (Homo sapiens) (UniProt P04062); assay: Glucocerebrosidase-p2 (AID 348; in the data active means potency below about 10 µM; further: potency means the concentration at half of the fitted maximal effect); details: purified GBA, blue fluorogenic substrate, 40 min
Sequence of Lysosomal acid glucosylceramidase (Homo sapiens) (P04062 whole entry, looked up): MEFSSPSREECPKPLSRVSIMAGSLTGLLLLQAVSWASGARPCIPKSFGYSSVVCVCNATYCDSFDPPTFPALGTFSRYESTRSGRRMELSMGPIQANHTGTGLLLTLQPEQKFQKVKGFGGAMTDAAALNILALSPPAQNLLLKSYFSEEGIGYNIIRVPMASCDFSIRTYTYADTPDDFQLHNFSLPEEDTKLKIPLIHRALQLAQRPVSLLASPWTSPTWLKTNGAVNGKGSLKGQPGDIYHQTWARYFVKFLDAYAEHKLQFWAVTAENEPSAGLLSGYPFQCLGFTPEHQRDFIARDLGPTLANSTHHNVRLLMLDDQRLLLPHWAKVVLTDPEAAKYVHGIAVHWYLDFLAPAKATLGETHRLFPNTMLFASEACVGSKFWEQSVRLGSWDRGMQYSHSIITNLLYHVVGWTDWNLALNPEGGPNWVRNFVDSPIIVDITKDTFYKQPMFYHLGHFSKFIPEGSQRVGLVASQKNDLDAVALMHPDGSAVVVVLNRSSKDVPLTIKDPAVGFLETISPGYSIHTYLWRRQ
Method in brief: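 Normal human glucocerebrosidase (0.2 nM) with blue fluorogenic substrate (80 uM final) in citrate/phosphate pH 5.9 with 10mM sodium taurocholate, 0.01% tween-20; 40 min RT, NaOH/glycine stop; fluorescence Ex 365/Em 440; AC50 from a titration from 0.6 nM upwards.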

[2] = AP1 Signaling Pathway (AID 357); details: ME-180 AP-1-bla reporter, EGF-induced, beta-lactamase ratio, 5 h; at 7.69 µM (top of the series) unless noted;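 further: ME-180 reporter cells stimulated with EGF at its EC50 level; on the % scale 0 is the no-effect control and ±100 the full control effect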
Method in brief: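 In this screen, ME-180 cells in Opti-MEM with 0.5% dialyzed FBS received EC50 EGF and compound titrations for 5 h. AP-1 reporter beta-lactamase was detected via CCF4 ratio, giving AC50 for positive and negative modulators.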

[3] = target: Cytochrome P450 1A2 (Homo sapiens) (UniProt P05177); assay: p450-cyp1a2 (AID 410; calls by dose curve; further: potency means the concentration at half of the fitted maximal effect;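 on activity change, negative = inhibition: -100% = full effect of reference inhibitor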); details: recombinant CYP1A2, luciferin-ME demethylation, luminescence; series mostly up to 57 µM
Sequence of Cytochrome P450 1A2 (Homo sapiens) (P05177 whole entry, looked up): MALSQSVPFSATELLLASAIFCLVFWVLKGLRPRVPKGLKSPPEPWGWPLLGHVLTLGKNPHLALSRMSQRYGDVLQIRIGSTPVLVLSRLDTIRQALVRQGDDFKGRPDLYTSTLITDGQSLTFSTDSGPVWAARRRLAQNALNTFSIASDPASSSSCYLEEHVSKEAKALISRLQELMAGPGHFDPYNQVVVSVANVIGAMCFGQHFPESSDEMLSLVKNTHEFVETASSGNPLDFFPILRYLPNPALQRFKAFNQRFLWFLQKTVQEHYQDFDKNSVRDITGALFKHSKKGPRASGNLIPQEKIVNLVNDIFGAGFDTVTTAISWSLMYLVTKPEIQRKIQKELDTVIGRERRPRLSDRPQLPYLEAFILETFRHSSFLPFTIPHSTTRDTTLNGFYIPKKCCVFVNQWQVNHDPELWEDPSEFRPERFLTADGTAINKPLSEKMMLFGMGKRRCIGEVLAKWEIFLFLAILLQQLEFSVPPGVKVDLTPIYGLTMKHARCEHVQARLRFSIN
Method in brief: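 20nM CYP1A2, 100uM Luciferin-ME (=Km), 100mM KPO4; cpd 10 min RT; +NADPH regen, 60 min RT; stop/detect 20 min; luminescence. Normalized to furafylline 57 uM = full inhibition.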

[4] = NFAT Signaling Pathway (AID 444); details: Jurkat NFAT-bla M1, carbachol, beta-lactamase ratio, 5 h; at 7.69 µM (top of the series) unless noted;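 further: carbachol stimulus at about its EC50 of 1 µM final; on the % scale 0 is the no-effect control and ±100 the full control effect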
Method in brief: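 Jurkat cells carrying an NFAT-driven β-lactamase reporter and co-transfected muscarinic M1 receptor were treated with compound plus carbachol (1 uM final, an EC50 level) for 5 h at 37 °C. CCF4 loading followed for 1 h at RT; 460/530 nm ratio gave %activity.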

[5] = Stat Signaling Pathway (AID 446); details: ME-180 (cervical carcinoma) SIE beta-lactamase reporter, IL-6 stimulated, 5 h; at 7.69 µM (top of the series) unless noted;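 further: ME-180 cervical cancer cells given 40 pM IL-6 alongside compound; SIE-controlled beta-lactamase reporter measured as 460/530 nm FRET emission ratio; on the % scale 0 is the no-effect control and ±100 the full control effect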
Method in brief: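 Emission at 460 and 530 nm (excitation 405 nm) reports SIE-controlled beta-lactamase in ME-180 cells. Cells received compound with 40 pM IL-6 for 5 hrs at 37 C; data scaled between 300 pM IL-6 and 125 nM JAK-inhibitor controls.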

[6] = target: Glucocorticoid receptor (Homo sapiens) (UniProt P04150); assay: GR-GFP Redistribution (AID 450;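 active means compounds whose dose series gives a full or clear partial fitted curve of increased nuclear translocation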; further: potency means the concentration at half of the fitted maximal effect); details: U2OS GR-GFP nuclear translocation, laser cytometry, 2 h
Sequence of Glucocorticoid receptor (Homo sapiens) (P04150 whole entry, looked up, the tested form may be a part): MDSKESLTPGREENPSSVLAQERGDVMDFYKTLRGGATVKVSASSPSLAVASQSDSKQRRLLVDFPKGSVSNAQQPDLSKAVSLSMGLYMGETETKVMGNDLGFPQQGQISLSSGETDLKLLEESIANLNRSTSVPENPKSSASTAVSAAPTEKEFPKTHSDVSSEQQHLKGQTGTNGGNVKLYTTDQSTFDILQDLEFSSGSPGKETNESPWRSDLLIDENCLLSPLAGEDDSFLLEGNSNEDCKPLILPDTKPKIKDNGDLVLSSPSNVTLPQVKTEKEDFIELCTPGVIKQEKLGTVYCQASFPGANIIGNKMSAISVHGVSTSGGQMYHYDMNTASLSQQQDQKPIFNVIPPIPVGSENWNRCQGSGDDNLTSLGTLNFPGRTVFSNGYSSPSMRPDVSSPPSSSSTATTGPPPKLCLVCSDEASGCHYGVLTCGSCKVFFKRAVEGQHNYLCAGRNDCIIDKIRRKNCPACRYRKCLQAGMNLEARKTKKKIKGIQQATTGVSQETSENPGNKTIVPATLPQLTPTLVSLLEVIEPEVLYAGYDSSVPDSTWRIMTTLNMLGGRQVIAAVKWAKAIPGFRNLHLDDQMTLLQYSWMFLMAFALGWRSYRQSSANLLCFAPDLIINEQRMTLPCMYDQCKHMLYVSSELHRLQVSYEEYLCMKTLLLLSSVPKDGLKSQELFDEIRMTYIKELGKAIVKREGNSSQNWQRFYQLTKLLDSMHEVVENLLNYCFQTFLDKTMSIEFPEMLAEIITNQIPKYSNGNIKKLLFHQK

[7] = target: Glucocorticoid receptor (Homo sapiens) (UniProt P04150); assay: GR-EFC Redistribution (AID 451; calls by dose curve; further: potency means the concentration at half of the fitted maximal effect); details: CHO-K1 GR-EFC translocation, beta-gal luminescence, 2 h
Method in brief: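 CHO-K1 cells stably expressing nuclear-localized β-gal enzyme acceptor and GR fused C-terminally to the enzyme donor fragment; ligand-driven nuclear translocation restores β-gal by complementation. Compounds titrated up to 46 uM final, 2 h at 37 °C; luminescence read.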

[8] = target: Mitogen-activated protein kinase 10 (Mus musculus) (UniProt Q61831); assay: JNK3 AlphaScreen Assay (AID 530); details: JNK3 lysate, c-Jun phosphorylation; series mostly up to 57.1 µM;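 further: kinase came from lysate of stimulated human HepG2 cells; signal reports phosphorylation of biotinylated GST-cJun 1-79 at Ser73 with 10 µM ATP; on the % scale 0 is the no-effect control and ±100 the full control effect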
Method in brief: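 Biotinylated GST-cJun(1-79) served as substrate for JNK3 in HepG2 lysates stimulated with IL-1beta and TNF-alpha. ATP was 10 uM final, pH 7.6. Ser73 phosphorylation was quantified by AlphaScreen (680 nm excitation).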

[9] = target: Cytochrome P450 3A4 (Homo sapiens) (UniProt P08684); assay: qHTS Assay for Inhibitors and Substrates of Cytochrome P450 3A4 (AID 884; active means well fitted curve in the direction sought with a large enough effect; an effect the other way counts as inactive or inconclusive; further: potency means the concentration at half of the fitted maximal effect; nearly all actives have a fitted effect of over 50% in size); details: recombinant CYP3A4, Luciferin-PPXE luminescence; series mostly up to 57.1 µM
Sequence of Cytochrome P450 3A4 (Homo sapiens) (P08684 whole entry, looked up): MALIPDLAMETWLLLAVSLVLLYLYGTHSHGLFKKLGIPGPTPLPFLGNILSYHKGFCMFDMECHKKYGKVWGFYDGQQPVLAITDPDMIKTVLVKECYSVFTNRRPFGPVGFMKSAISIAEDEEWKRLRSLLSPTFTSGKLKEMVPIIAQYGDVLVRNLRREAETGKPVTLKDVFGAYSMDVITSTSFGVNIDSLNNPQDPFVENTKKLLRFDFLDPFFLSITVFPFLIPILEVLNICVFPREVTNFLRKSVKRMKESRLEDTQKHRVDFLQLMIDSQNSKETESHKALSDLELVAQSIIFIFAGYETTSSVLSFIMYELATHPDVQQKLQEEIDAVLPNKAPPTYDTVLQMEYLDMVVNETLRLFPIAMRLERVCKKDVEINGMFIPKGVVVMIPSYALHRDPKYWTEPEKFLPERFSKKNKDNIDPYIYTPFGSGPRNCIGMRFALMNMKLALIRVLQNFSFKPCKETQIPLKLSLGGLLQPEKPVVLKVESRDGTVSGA
Method in brief: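 Luminescent readout of luciferin produced by CYP3A4 (20 nM) dealkylation of Luciferin-PPXE, 25 uM (its KM). NADPH-driven reaction ran 60 min at RT after 10 min compound preincubation; data scaled to 57 uM ketoconazole as 100% inhibition.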

[10] = target: Cytochrome P450 3A4 (Homo sapiens) (UniProt P08684); assay: qHTS Assay for Activators of Cytochrome P450 3A4 (AID 885; active means well fitted curve in the direction sought with a large enough effect; an effect the other way counts as inactive or inconclusive; further: nearly all actives have a fitted effect of over 65% in size); details: recombinant CYP3A4, Luciferin-PPXE luminescence, 60 min; series mostly up to 57.1 µM
Method in brief: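 Activators are scored by enhanced luminescence from CYP3A4 conversion of luciferin-PPXE (25uM, equal to KM) to luciferin, after 60 min at RT with an NADPH-regenerating system.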

[11] = target: Cytochrome P450 2C19 (Homo sapiens) (UniProt P33261); assay: qHTS Assay for Inhibitors and Substrates of Cytochrome P450 2C19 (AID 899; active means well fitted curve in the direction sought with a large enough effect; an effect the other way counts as inactive or inconclusive; further: nearly all actives have a fitted effect of over 60% in size; further: potency means the concentration at half of the fitted maximal effect); details: recombinant CYP2C19, luciferin-H EGE luminescence; series mostly up to 57.1 µM
Sequence of Cytochrome P450 2C19 (Homo sapiens) (P33261 whole entry, looked up): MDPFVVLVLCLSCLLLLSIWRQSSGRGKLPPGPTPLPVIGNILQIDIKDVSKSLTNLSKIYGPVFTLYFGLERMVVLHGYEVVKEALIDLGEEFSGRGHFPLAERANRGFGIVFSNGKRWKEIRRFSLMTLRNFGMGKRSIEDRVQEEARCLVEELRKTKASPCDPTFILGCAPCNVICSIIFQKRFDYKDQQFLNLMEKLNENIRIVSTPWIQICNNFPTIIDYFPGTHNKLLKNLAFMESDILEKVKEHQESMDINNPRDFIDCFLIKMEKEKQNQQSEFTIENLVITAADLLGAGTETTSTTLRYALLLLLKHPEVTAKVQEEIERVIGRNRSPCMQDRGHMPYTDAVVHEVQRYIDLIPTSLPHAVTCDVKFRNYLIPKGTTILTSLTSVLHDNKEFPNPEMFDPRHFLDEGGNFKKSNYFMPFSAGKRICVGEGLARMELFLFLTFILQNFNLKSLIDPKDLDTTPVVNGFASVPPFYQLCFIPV
Method in brief: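 Human CYP2C19 (5nM) with Luciferin-H EGE at 10uM (its KM) in 50mM KPO4 was preincubated with compound for 10 min at 37C. NADPH regeneration started a 60 min 37C reaction. Luciferin was read by luminescence, normalized to 57uM ketoconazole.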

[12] = Confirmation and Secondary Assay for Modulators of Hemoglobin Beta Chain Splicing at IVS2 654 locus (AID 910; active means well fitted curve in the direction sought with a large enough effect; an effect the other way counts as inactive or inconclusive; further: % of control where 0% means no effect); details: HeLa EGFP-654 splicing reporter, GFP fluorescence, 48 h; series mostly up to 38.3 µM
Method in brief: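 HeLa cells stably carrying EGFP interrupted by mutant beta-globin IVS2-654 intron (CMV-driven) were treated with compound for 2 days at 37C; corrected splicing was scored as total peak GFP intensity per well (488 nm excitation, 500-520 nm emission).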

[13] = Confirmation and Secondary Assay for Modulators of Hemoglobin Beta Chain Splicing at IVS2 705 locus (AID 930; active means well fitted curve in the direction sought with a large enough effect; an effect the other way counts as inactive or inconclusive;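 further: HeLa cells stably expressing the EGFP-705 splicing reporter; GFP fluorescence per well restored by corrected splicing of the IVS2-705 intron in EGFP; % of control where 0% means no effect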); details: HeLa EGFP-705 splicing reporter, GFP fluorescence, 48 h; series mostly up to 38.3 µM
Method in brief: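 HeLa cells stably carrying EGFP interrupted by mutant beta-globin intron 2 (IVS2-705) treated 2 days at 37C with compound; 500 nM antisense PNA as control. Correct splicing read as total peak GFP intensity per well by laser-scanning cytometry.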

[14] = qHTS Assay for Lipid Storage Modulators (AID 1519; calls by dose curve); details: Drosophila S3 cells, BODIPY lipid droplet/cell ratio, laser cytometry, cells loaded with oleic acid; for activity change, negative = inhibition: at 57.5 µM (top of the series)
Method in brief: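 Cells seeded at 5,000 per well were treated with compounds over a concentration series and loaded with oleic acid (400 uM, as added). Lipid droplet fluorescence (488 nm excitation, 500-530 nm channel) was read by laser-scanning cytometry and normalized to 20 uM Triacsin C.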

[15] = target: 3',5'-cyclic-AMP phosphodiesterase 4B (Homo sapiens) (UniProt Q07343); assay: qHTS Assay for Inhibitors of PDE-IV (AID 607; active means well fitted activation curve with a large enough effect in the main read-out, with a control signal flat, not every such curve was filed as active; further: % of control where 0% means no effect); details: HEK293 ACTOne CNG channel cells, membrane potential fluorescence; series mostly up to 22.9 µM
Sequence of 3',5'-cyclic-AMP phosphodiesterase 4B (Homo sapiens) (Q07343 whole entry, looked up): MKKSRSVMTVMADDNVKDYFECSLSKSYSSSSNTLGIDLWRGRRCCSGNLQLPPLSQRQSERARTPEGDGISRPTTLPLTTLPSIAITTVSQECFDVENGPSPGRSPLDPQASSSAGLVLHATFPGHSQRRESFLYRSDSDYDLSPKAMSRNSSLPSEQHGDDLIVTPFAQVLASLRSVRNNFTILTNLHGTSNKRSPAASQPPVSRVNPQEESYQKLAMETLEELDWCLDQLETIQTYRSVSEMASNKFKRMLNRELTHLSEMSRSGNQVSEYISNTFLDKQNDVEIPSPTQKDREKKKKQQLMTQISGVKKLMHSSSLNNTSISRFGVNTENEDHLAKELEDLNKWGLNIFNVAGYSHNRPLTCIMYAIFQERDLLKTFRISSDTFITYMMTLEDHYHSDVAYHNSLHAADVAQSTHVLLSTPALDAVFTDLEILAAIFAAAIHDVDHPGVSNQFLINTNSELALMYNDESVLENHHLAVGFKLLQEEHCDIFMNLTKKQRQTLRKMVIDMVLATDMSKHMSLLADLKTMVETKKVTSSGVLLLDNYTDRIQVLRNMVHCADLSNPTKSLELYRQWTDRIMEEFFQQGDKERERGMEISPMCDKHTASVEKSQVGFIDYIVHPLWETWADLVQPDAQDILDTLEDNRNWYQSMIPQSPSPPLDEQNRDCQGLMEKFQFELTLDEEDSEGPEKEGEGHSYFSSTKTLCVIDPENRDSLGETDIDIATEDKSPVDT
Method in brief: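 The readout is membrane depolarisation from a cAMP-sensing CNG channel, detected with a potential dye at ex 535/em 590. Cells were HEK293-derived (endogenous PDE-IV) at 1000 cells/well, titrated up to 22.9 uM final.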

[16] = target: Ubiquitin carboxyl-terminal hydrolase 1 (Homo sapiens) (UniProt O94782); assay: Inhibitors of USP1/UAF1: Pilot qHTS (AID 504865; active means well fitted curve in the direction sought with a large enough effect; an effect the other way counts as inactive or inconclusive;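 further: rhodamine fluorescence freed from ubiquitin-rhodamine substrate followed over time; top concentration of the series differs between compounds; on the % scale 0 is the no-effect control and ±100 the full control effect; nearly all actives have a fitted effect of over 35% in size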); details: purified USP1/UAF1, Ub-rhodamine cleavage fluorescence; series mostly up to 54.9 µM
Sequence of Ubiquitin carboxyl-terminal hydrolase 1 (Homo sapiens) (O94782 whole entry, looked up): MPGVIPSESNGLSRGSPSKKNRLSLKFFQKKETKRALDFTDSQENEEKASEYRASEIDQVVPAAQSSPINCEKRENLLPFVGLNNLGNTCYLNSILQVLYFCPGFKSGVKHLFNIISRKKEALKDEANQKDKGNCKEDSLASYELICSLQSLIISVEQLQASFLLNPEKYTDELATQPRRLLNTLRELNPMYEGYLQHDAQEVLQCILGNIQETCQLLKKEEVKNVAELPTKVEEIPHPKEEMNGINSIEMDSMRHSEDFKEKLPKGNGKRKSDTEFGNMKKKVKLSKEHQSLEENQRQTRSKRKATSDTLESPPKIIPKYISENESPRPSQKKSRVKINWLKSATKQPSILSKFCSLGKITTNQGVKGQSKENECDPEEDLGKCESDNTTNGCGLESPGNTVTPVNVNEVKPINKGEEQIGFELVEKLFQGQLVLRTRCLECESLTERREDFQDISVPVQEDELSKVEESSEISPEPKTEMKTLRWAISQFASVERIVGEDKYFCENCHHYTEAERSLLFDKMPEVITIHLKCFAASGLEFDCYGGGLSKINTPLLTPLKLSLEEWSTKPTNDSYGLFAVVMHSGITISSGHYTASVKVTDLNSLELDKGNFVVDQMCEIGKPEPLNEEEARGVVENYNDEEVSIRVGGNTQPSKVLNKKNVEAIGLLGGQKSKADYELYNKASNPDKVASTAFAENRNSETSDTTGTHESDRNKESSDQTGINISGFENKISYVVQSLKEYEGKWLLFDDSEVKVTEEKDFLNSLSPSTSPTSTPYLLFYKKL
Method in brief: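 Kinetic fluorescence assay: 1nM USP1/UAF1, 15 min compound preincubation, then 150nM Ub-Rho; 480/540 nm.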

[17] = measured here: cell count channel max response
[18] = measured here: lipid channel max response

Cc1cccc(CNc2nc(-c3ccoc3)nc3ccccc23)c1
active: Potency [3] 1.26 µM | Potency [9] 6.31 µM | Potency [11] 7.94 µM
-2.26%: max response [14, 18]
inactive: Potency [1] > 11.4 µM | activity change, negative = inhibition [2] -0.544% | activity change, negative = inhibition [4] -3.51% | activity, negative = inhibition [5] -10.1% | Potency [6] > 46 µM | Potency [7] > 46 µM | Potency [8] | Potency [10] | Potency [12] | outcome [13] | activity change, negative = inhibition [14] 11.1%
-24.1%: max response [14, 17]

COCCNc1ncnc2ccc(-c3ccccc3CN(C)C)cc12
25.7%: max response [14, 18]
inactive: Potency [1] > 11.4 µM | activity change, negative = inhibition [2] -22.6% | activity change, negative = inhibition [4] -6.98% | activity, negative = inhibition [5] 4.88% | Potency [6] > 46 µM | Potency [8] | Potency [15] | Potency [10] | Potency [12] | outcome [13] | activity change, negative = inhibition [14] 12.3% | Potency [16]
active: Potency [3] 25.1 µM
13.6%: max response [14, 17]

CNc1ncnc2ccc(-c3ccccc3OC)cc12
0.542%: max response [14, 18]
0.392%: max response [14, 17]
inactive: Potency [1] > 11.4 µM | activity change, negative = inhibition [2] 0.353% | activity change, negative = inhibition [4] 15.1% | activity, negative = inhibition [5] -15.7% | Potency [6] > 46 µM | Potency [7] > 46 µM | Potency [8] | Potency [15] | Potency [10] | Potency [12] | outcome [13] | activity change, negative = inhibition [14] 1.03% | Potency [16]
active: Potency [3] 2.51 µM

CC(C)NC(=O)N1CCC2(CC1)CCN(C(=O)c1cnccn1)CC2
inactive: Potency [1] > 11.4 µM | activity change, negative = inhibition [2] -0.14% | Potency [3] | activity change, negative = inhibition [4] 7.26% | activity, negative = inhibition [5] -2.84% | Potency [7] > 46 µM | Potency [8] | Potency [15] | activity change, negative = inhibition [14] 0.356%
15.3%: max response [14, 17]
17.7%: max response [14, 18]

CNc1nc(-c2ccccc2OC)nc2ccccc12
active: Potency [3] 0.398 µM
-10.6%: max response [14, 17]
-7.86%: max response [14, 18]
inactive: Potency [1] > 11.4 µM | activity change, negative = inhibition [2] 7.61% | activity change, negative = inhibition [4] -10.4% | activity, negative = inhibition [5] 17.7% | Potency [6] > 46 µM | Potency [7] > 46 µM | Potency [8] | Potency [15] | Potency [10] | Potency [11] | Potency [12] | outcome [13] | activity change, negative = inhibition [14] 2.04% | Potency [16]
